Assay results: PubChem BioAssay
Activity calls are given as the source filed them. Unless noted, how the calls were made is not given here.

Experiments:
[1] = anti-His antibody binders, primary screen, artefact control for SMM control protein annotation, biochemical, small-molecule microarray, 635 nm fluorescence (AID 1128); settings: anti-His Alexa647 antibody binding, higher = more signal;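 further: score merges feature fluorescence with signal-to-noise for each printed compound spot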
[2] = system: Human papillomavirus type 1a E7 protein (residues 1-88); test: HPV1a E7 small-molecule binders, primary screen, biochemical, small-molecule microarray, residues 1-88, 635 nm (AID 1129); settings: small-molecule microarray binding, fluorescence 635 nm; higher = more signal
[3] = target: Focal adhesion kinase 1 (Homo sapiens) (UniProt Q05397); test: small-molecule microarray binders of FAK, primary screen, biochemical, 635/667 nm fluorescence, BSA, DTT (AID 1130); settings: PTK2 binding, 635 nm fluorescence, higher = more signal;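 further: composite of spot emission at 667 nm and signal to noise over triplicate slides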
Focal adhesion kinase 1 (Homo sapiens), sequence (Q05397 whole entry, looked up): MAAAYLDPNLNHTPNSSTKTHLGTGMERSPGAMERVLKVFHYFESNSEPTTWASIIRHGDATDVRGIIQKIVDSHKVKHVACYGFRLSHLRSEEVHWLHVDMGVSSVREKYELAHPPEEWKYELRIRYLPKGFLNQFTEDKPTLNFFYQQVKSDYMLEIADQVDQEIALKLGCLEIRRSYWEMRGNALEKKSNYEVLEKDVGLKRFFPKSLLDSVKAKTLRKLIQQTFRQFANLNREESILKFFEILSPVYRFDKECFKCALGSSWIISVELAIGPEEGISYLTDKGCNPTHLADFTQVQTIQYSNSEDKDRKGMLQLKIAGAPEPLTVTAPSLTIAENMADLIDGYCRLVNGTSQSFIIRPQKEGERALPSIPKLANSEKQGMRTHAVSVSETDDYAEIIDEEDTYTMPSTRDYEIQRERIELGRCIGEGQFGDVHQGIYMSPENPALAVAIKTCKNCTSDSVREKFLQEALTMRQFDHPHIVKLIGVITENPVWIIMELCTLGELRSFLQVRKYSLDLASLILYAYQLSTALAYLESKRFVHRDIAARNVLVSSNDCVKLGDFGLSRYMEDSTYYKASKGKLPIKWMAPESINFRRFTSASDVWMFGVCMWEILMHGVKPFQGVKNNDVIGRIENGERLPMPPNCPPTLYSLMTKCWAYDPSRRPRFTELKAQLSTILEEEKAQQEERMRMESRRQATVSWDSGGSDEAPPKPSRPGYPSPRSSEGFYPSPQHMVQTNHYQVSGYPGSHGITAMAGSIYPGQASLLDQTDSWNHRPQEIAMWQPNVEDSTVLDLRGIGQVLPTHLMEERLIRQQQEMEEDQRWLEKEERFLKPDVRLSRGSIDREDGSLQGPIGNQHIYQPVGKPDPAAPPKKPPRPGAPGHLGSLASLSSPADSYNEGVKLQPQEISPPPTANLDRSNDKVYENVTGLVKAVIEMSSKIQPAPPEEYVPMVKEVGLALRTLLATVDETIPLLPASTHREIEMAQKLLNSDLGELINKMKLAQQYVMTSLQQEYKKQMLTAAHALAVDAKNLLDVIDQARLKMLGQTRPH

[4] = system: Fibrinogen (Alexa647-labelled); test: fibrinogen binders on compound microarrays, profiling panel, artefact control for SMM control-protein annotation, biochemical, small-molecule microarray, 635/667 nm fluorescence (AID 1131); settings: fibrinogen-A647 binding fluorescence, higher = more signal;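 further: z-score merges 667 nm fluorescence with per-spot signal-to-noise over triplicate slides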
[5] = target: Follistatin (Homo sapiens) (UniProt P19883); test: follistatin binders on small-molecule microarrays, primary screen, biochemical, small-molecule microarray, 635/667 nm fluorescence (AID 1132); settings: FST binding, 635 nm fluorescence, higher = more signal
Follistatin (Homo sapiens), sequence (P19883 whole entry, looked up): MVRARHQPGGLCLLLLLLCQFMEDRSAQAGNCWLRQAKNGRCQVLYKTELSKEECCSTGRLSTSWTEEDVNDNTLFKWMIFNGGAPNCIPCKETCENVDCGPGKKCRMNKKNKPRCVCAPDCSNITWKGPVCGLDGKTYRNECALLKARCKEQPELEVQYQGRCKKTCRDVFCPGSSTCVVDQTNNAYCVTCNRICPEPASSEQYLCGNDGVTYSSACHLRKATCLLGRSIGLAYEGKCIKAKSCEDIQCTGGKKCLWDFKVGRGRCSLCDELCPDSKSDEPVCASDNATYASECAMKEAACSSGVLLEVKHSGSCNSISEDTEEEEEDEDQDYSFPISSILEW

[6] = target: Fibroblast growth factor 2 (Homo sapiens) (UniProt P09038); test: FGF2 binders on small-molecule microarrays, primary screen, biochemical, small-molecule microarray, 635/667 nm fluorescence (AID 1133); settings: small-molecule microarray binding, FGF2, fluorescence 635/667; higher = more signal
Fibroblast growth factor 2 (Homo sapiens), sequence (P09038 whole entry, looked up): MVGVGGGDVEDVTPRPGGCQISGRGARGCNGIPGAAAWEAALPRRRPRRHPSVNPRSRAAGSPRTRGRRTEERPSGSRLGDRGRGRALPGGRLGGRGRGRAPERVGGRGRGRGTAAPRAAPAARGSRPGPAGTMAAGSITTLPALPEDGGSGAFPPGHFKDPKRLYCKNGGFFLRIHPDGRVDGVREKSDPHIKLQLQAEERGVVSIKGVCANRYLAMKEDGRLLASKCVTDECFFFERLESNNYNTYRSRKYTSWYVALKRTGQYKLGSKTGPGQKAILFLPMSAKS

[7] = mitochondrial membrane potential change in A549 cells, profiling panel, cell-based, JC-1 fluorescence, basal, 24 h, 100 nL (AID 1138); settings: higher = more signal;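 further: A549 lung adenocarcinoma cells under basal conditions with no added stimulus; test concentration not given here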
Lefty1 = Lefty1 binders on small-molecule microarrays, primary screen, biochemical, small-molecule microarray, 635/667 nm fluorescence (AID 1139); settings: small-molecule microarray binding, fluorescence 635/667; higher = more signal
[8] = system: wheat germ agglutinin (Triticum aestivum), Alexa647-labelled; test: wheat germ agglutinin binders on compound microarrays, profiling panel, artefact control for SMM control-protein annotation, biochemical, small-molecule microarray, 635/667 nm fluorescence (AID 1140); settings: WGA-A647 binding, 635 nm fluorescence, higher = more signal;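 further: score merges 667 nm feature emission with signal to noise over triplicate slides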
[9] = target: Luciferin 4-monooxygenase (Photinus pyralis) (UniProt P08659); test: firefly luciferase enzyme inhibitors, primary screen, biochemical, luminescence, purified enzyme, 2006 set (AID 1141); settings: SteadyGlo luminescence, 30 min, higher = more signal, called active from +8 up or from −8 down;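 further: cell-free assay with purified firefly luciferase at 100 ng per well in PBS; test concentration not given here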
Luciferin 4-monooxygenase (Photinus pyralis), sequence (P08659 whole entry, looked up): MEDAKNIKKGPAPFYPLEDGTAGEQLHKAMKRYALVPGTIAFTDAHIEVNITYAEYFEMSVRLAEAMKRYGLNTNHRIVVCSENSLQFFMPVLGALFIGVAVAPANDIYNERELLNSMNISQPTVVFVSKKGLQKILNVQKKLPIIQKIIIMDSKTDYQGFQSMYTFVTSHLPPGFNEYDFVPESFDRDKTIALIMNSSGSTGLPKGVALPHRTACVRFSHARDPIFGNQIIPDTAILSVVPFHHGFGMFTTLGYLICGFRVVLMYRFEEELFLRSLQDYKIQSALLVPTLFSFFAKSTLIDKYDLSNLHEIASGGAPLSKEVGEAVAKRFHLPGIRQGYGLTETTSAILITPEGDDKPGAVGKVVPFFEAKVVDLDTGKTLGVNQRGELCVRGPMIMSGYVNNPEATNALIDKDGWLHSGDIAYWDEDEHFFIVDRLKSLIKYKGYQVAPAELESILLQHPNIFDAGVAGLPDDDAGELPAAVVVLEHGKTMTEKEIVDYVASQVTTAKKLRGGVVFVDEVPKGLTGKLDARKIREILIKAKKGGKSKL

[10] = system: Wnt5a (protein binding on small-molecule microarray); test: Wnt5a binders on small-molecule microarray, primary screen, biophysical, 635/667 nm fluorescence (AID 1142); settings: 635 nm fluorescence, higher = more signal;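 further: fluorescence read at 667 nm with signal to noise per printed feature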
[11] = cell viability in Huh7 cells, primary screen, cytotoxicity control for HCV replication inhibitor project, CellTiter-Glo luminescence, basal, 48 h (AID 1143); settings: Huh7 HCV replicon, higher = more signal, called active from +8 up or from −8 down;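 further: Huh7 hepatoma cells carrying a hepatitis C replication reporter with no stimulus; test concentration not given here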
[12] = P. aeruginosa biofilm formation inhibitors, primary screen, PAO1 strain, BacTiter-Glo luminescence, LB-PBS (AID 1144); settings: 12 h, higher = more signal
[13] = CREB reporter modulators without forskolin, primary screen, cell-based, PC12, CRE-LacZ reporter, unstimulated (AID 1145); settings: no forskolin, luminescence, 4.5 h, higher = more signal, called active from +8 up or from −8 down
[14] = CREB reporter modulators under forskolin, primary screen, cell-based, PC12, CRE-LacZ reporter, forskolin-stimulated (AID 1146); settings: luminescence, 4.5 h, higher = more signal, called active from +8 up or from −8 down;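 further: PC12 cells with 6xCRE LacZ reporter stimulated by forskolin 10 µM; beta-galactosidase reporter signal reflecting CREB driven transcription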
[15] = target: Streptavidin (Streptomyces avidinii) (UniProt P22629); test: streptavidin binders on small-molecule microarray, primary screen, artefact control for SMM compound annotation, biophysical, 635/667 nm fluorescence (AID 1147); settings: streptavidin binding, higher = more signal;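 further: signal reflects streptavidin binding to arrayed compounds as a control protein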
Streptavidin (Streptomyces avidinii), sequence (P22629 whole entry, looked up): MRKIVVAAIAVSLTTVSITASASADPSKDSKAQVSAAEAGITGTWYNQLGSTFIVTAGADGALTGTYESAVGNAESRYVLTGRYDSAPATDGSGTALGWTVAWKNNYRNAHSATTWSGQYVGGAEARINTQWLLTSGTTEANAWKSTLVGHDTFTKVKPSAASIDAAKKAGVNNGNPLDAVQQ

[16] = small-molecule binders of probe aInhba, primary screen, biochemical, small-molecule microarray, 635/667 nm fluorescence (AID 1148); settings: higher = more signal;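 further: score merges 667nm spot fluorescence with signal-to-noise for antibody binding to printed compounds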
Torsin-1A (Homo sapiens) [17] = target: Torsin-1A (Homo sapiens) (UniProt O14656); test: torsin A binders from cell lysate, primary screen, small-molecule microarray, wild-type, 635/667 nm (AID 1149); settings: COS7 hTOR1A-WT lysate, 635 nm fluorescence, higher = more signal
Torsin-1A (Homo sapiens), sequence (O14656 whole entry, looked up): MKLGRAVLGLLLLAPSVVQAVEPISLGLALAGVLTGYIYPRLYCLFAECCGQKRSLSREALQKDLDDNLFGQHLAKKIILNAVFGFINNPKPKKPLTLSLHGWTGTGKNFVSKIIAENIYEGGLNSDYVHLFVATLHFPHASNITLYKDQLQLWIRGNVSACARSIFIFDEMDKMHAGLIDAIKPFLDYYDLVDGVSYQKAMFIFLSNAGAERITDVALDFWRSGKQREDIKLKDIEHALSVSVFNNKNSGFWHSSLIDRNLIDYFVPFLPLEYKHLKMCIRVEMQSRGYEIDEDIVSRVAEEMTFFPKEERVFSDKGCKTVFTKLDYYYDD

Torsin-1A (Homo sapiens) [18] = target: Torsin-1A (Homo sapiens) (UniProt O14656); test: small-molecule binders of mutant TOR1A in lysate, primary screen, cell lysate, small-molecule microarray, COS7 lysate, 635/667 nm fluorescence (AID 1150); settings: COS7 hTOR1A mutant lysate, 635 nm fluorescence, higher = more signal;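 further: score pools 667 nm emission and signal to noise measuring lysate protein binding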
[19] = system: Sonic hedgehog protein (Shh); test: small-molecule binders of Shh protein, primary screen, biochemical, small-molecule microarray, 635/667 nm fluorescence (AID 1151); settings: small-molecule microarray binding, 635 nm fluorescence; higher = more signal;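 further: Shh protein binding to compounds spotted on small-molecule microarray slides; score combines spot fluorescence intensity with signal-to-noise across triplicate slides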

Compound	composite z-score [1]	composite z-score [2]	composite z-score [3]	composite z-score [4]	composite z-score [5]	composite z-score [6]	z-score [7]	composite z-score (Lefty1)	composite z-score [8]	z-score [9]	composite z-score [10]	z-score [11]	z-score [12]	z-score [13]	z-score [14]	composite z-score [15]	composite z-score [16]	composite z-score (Torsin-1A (Homo sapiens) [17])	composite z-score (Torsin-1A (Homo sapiens) [18])	composite z-score [19]
CCOC(=O)C[C@H]1[C@H](OC(=O)c2ccccc2-c2ccccc2)[C@@H](NC(=O)c2ccc3ccccc3c2)c2cc(OCCCO)ccc2N1C(=O)c1ccccc1	1.49	0.844	0.288	0.609	0.91	1.08	1.04	0.868	-0.0223	-0.124 (inactive)	0.331	-0.399 (inactive)	1.6 (inactive)	2.94 (inactive)	-0.0955 (inactive)	0.157	0.102	0.0464	0.472	0.536
[N-]=[N+]=NCc1ccccc1[C@H]1OC(c2ccc(OCCCO)cc2)=N[C@@]1(Cc1ccccc1N=[N+]=[N-])C(=O)NCC(O)CO (stereo not given in full)	0.363	1.22	0.566	0.711	1.13	-0.401	0.118	0.194	1.12	-2.09 (inactive)	0.462	-3.57 (inactive)	0.401 (inactive)	0.745 (inactive)	-1.22 (inactive)	0.9	0.346	0.256	0.301	-0.562
Cc1ccc(S[C@]2(C(=O)NC(C)C)CC(=O)N(Cc3cc(C(F)(F)F)cc(C(F)(F)F)c3)[C@@H]2c2ccc(CO)cc2)cc1	-0.254	-0.629	-0.734	-0.983	-1.33	-0.977	0.605	-0.67	0.0491	-0.222 (inactive)	0.0368	-0.523 (inactive)	0.0139 (inactive)	0.0655 (inactive)	0.832 (inactive)	-1.18	-0.121	-1.86	-1.78	-0.621
CC(=O)NCCCC[C@@H]1NC(=O)[C@@H]2C[C@H](C(=O)NCCCCCN)[C@H](c3cccc(OCCO)c3)N2C1=O	0.586	1.04	0.295	0.97	1.37	1.6	0.989	1.03	0.79	0.159 (inactive)	0.698	-0.804 (inactive)	-1.02 (inactive)	-1.34 (inactive)	-0.892 (inactive)	1.37	-0.19	0.738	-0.0879	1.66
C[C@@H]1NC(=O)[C@@H](Cc2ccccc2)NC(=O)[C@@]23C(=O)N[C@@H](Cc4ccccc4)C2[C@H](C)[C@@]2(C)O[C@H]2C3/C=C/C/C=C\CNC1=O (stereo not given in full)	-0.116	-0.514	-0.0535	-0.913	0.41	-0.0086	-0.0637	0.633	-0.889	-1.03 (inactive)	-0.186	0.15 (inactive)	0.111 (inactive)	3.57 (inactive)	0.272 (inactive)	-0.963	-0.187	0.406	0.32	1.45
Cc1ccc(S[C@]2(C(=O)NCc3ccccc3)CC(=O)N(C3CCCCC3)[C@@H]2c2ccc(CO)cc2I)cc1	0.731	0.872	0.25	0.773	0.382	0.904	1.3	-0.0294	0.68	-0.421 (inactive)	0.301	-4.53 (inactive)	-0.183 (inactive)	0.389 (inactive)	1.01 (inactive)	1.5	-0.0221	0.0358	0.944	0.259
Cc1ccc(S[C@]2(C(=O)NCC(F)(F)F)CC(=O)N(Cc3cc(C(F)(F)F)cc(C(F)(F)F)c3)[C@@H]2c2ccc(CO)cc2)cc1	1.86	-1.33	-0.237	-1.09	-0.192	-0.897	0.0304	-0.126	-0.744	-0.46 (inactive)	-0.824	-0.262 (inactive)	0.75 (inactive)	0.182 (inactive)	-0.0993 (inactive)	-0.638	-0.0933	-1.5	-1.2	0.319
CCOC(=O)C[C@H]1[C@H](OC(=O)Cc2ccc3c(c2)OCO3)[C@@H](NC(=O)c2ccc3ccccc3n2)c2cc(OCCCO)ccc2N1C(=O)c1ccccc1	-0.0867	0.381	-0.0076	0.364	0.803	0.902	2.23	0.755	0.326	-0.992 (inactive)	0.151	-0.301 (inactive)	-0.283 (inactive)	7.23 (inactive)	0.613 (inactive)	0.386	0.0074	0.526	0.302	0.826
Cc1ccc(S[C@]2(C(=O)NCCN3CCOCC3)CC(=O)N(Cc3ccccc3Cl)[C@@H]2c2ccc(CO)cc2I)cc1	-0.882	-0.227	1.09	-0.646	-0.349	0.388	1.08	-1.57	0.498	-0.43 (inactive)	0.0976	-2.1 (inactive)	-0.0266 (inactive)	-0.581 (inactive)	0.631 (inactive)	-0.343	0.658	-1.69	0.75	-0.316
[N-]=[N+]=Nc1ccccc1C[C@@]1(C(N)=O)N=C(c2ccc(OCCCO)cc2)O[C@@H]1c1ccccc1N=[N+]=[N-]	1.76	1.23	0.0444	0.637	0.062	-0.0354	-0.498	-0.37	0.0911	-4.2 (inactive)	0.351	-5.17 (inactive)	-0.0225 (inactive)	-0.207 (inactive)	-1.89 (inactive)	0.823	0.258	0.252	0.789	-0.535
